Data published in paper PMC12864922, “TDP-43 directly inhibits mRNA accumulation in neurites through modulation of mRNA stability”.
In all, about 9,900 sequences were measured (“r (bound/input frequency ratio)”: median about 0.7, highest 2% from about 6.5 on). The list comes from a sample in which the highest values are over-represented; it also holds similar and randomly drawn sequences.

B1: ENSMUSG00000058297.78|Spock2 (ssRNA)
RNA: GGGAGUUCUACAGUCCGACGAUCGCUUCGAUAUCCGCAUGCUACUCAGCCCAACACCUGGAAUCCCUGCCCUGCCUAAUCAGCCCUACCCCAUCCUGCCUUUCUUCCUUCCUCUUCUGAGGCCAGGGAGAGGGAGGGAGGGCAGGCAGCUGAAAGCUGAGCGUCCUCCCCAAAUUGGGCUGAUUUGAUAUGAAAGCCCCACCACGGUCUUGUGGUGAUGAGGCAGGACCUGUACACACAGCAAGGCUUACUAUCCGUCUCCUGACAUCCGAAGAGCUCGUCGCAGGUGUGUCUAAUGGCCCUUCUCUUGCGGUCGCACUAGUGUGGAAUUCUCGGGUGUCAAGG
B2: ENSMUSG00000031028.156|Tub|40:45;125:130 (ssRNA)
RNA: GGGAGUUCUACAGUCCGACGAUCGCUUCGAUAUCCGCAUGCUAAGCUCCCAUUAUUGCCAGCAUGCCAUGAUCAGUGAGGGCACACACCCAUGCUUAGGGGGAUGGCGCAGGGUGAGGGGAGCAGAGGAUAUUUUAGGGCCACAAGAGCUCAGAGGUAGCGGACCUCACACACGUUCACCAACAGCAAUGCUGAUCCCUGAGUAUAGGGCACAUGUCUCUUGGUUACCUCACUGGUUAAUGGCAGAGUUGAGAACCUCAAAUUCUUUUGUUCCUACUGUUGCCCAGAAACUAGACUCUCUGACCUCUUGCGGUCGCACUAGUGUGGAAUUCUCGGGUGUCAAGG
B3: ENSMUSG00000028439.156|Fam219a (ssRNA)
RNA: GGGAGUUCUACAGUCCGACGAUCGCUUCGAUAUCCGCAUGCUAUCACCCUAGCUCAAAGUCCAGGAGCCAGGCUUCCAGAAAGGCUCUUCAAGAGCAAGCUUAAGGAAAUACAGUGAGCCAAGUGGCUGUAUGAUAUGGUAUGGUAUGGUAUGGUAUGGUAUGGUAUGGUAUGCACAUGUGUGUGCAUGUGUGUGUGCCUGUGUGUGUGCGUGUGCGUGUGUGUAUGUGUGUGCGUGUGUGUGUGUGUGUGUUGUACCCGAGUGUGUGUUGAGCCUAUCUGUCCAGGGAACCAGAUUGGUGUCCUCUUGCGGUCGCACUAGUGUGGAAUUCUCGGGUGUCAAGG
B4: ENSMUSG00000028439.157|Fam219a (ssRNA)
RNA: GGGAGUUCUACAGUCCGACGAUCGCUUCGAUAUCCGCAUGCUAUAGCUCAAAGUCCAGGAGCCAGGCUUCCAGAAAGGCUCUUCAAGAGCAAGCUUAAGGAAAUACAGUGAGCCAAGUGGCUGUAUGAUAUGGUAUGGUAUGGUAUGGUAUGGUAUGGUAUGGUAUGCACAUGUGUGUGCAUGUGUGUGUGCCUGUGUGUGUGCGUGUGCGUGUGUGUAUGUGUGUGCGUGUGUGUGUGUGUGUGUUGUACCCGAGUGUGUGUUGAGCCUAUCUGUCCAGGGAACCAGAUUGGUGUCCGAGAUCUCUUGCGGUCGCACUAGUGUGGAAUUCUCGGGUGUCAAGG
B5: ENSMUSG00000061578.89|Ksr2 (ssRNA)
RNA: GGGAGUUCUACAGUCCGACGAUCGCUUCGAUAUCCGCAUGCUACAAACAUCUGAUUUUAGAGGUCCCAUUCCAAGAUGGAAGUCACCGGUUGCCGCUGAGCACACAAUUCUGAAGGACAGUAGGCAGUCCUGCAGGUCUUUUUUAGCACAGGGCCUCUCUGGGGACCAGUCCCUGGCCUUCACCCUUCUCCCAUUUUGUAAGAACACUGUUCUAACUCACCUCAUGCCCACGCUACCCUGGGCAACUGGAGAACACCAUAGCGUUUCAGCUGAUGUGACAUUUGGUGUGACCUUUACCAGUUCCUCUUGCGGUCGCACUAGUGUGGAAUUCUCGGGUGUCAAGG
B6: ENSMUSG00000090935.496|Synj2bp (ssRNA)
RNA: GGGAGUUCUACAGUCCGACGAUCGCUUCGAUAUCCGCAUGCUACUUCACAUAACUAAGCCAUUCAGUACUUUUUGAAACUGACUUAGUAACAGGAGUCAUUGUAAGCUCCAUAGAAGGCAAGACGCAUUCCACAUCUUGUCUUGACCAGCAGCACUCUGGAGGCCCAGUGUCUGCUACCCUUCUUGUAUCUGAUGGCAUGGGUAACAGCUCUGCCAUGGGCCUGCUUACUUCUAGUAUUCACCUCAGGGCUUGGAAAUUGGUUUUGAAAGGCUUUUAGACAUAGAAAGUAAAACUAAUGGCAACUCUUGCGGUCGCACUAGUGUGGAAUUCUCGGGUGUCAAGG
B7: ENSMUSG00000032194.286|Kank2 (ssRNA)
RNA: GGGAGUUCUACAGUCCGACGAUCGCUUCGAUAUCCGCAUGCUAGGAUGGGUGGACGGAUGAGUGUGGGGUGGGUGGAUGGAUAAAUGAGCAAUGGAUGAGAAACUGGGUUGGCUGGUGGGUAGAUGUCAUGAUGGAGUCUUUGCACGUGUAUGAAACAGAAAACCAAACUUCAGGACAGACAGCUGCUGGUGUCUCUGGAUGCUCACAGCCUAGGGCACAUUUGAAAGGUCGUGCUCUGAGCUGAGCCCUGAGUUCCAGCCUUGUAGCCAGCAAGGGAGUUUAUUUAAGGUUCUGGAAGCAUCCUCUUGCGGUCGCACUAGUGUGGAAUUCUCGGGUGUCAAGG
B8: ENSMUSG00000058297.13|Spock2 (ssRNA)
RNA: GGGAGUUCUACAGUCCGACGAUCGCUUCGAUAUCCGCAUGCUAGGCAGAUGAUGGAGGCUACAUCUGGUAGAUAGCCCUCGACGGCCUCGGCAGGCCAGGGUGCCGACGGCCAGAAAGACAGGCCAGAAGAGACCUGGACAACAGCAGGCAACUUAGCAAAUGGAUCCGGAAGUCAGUGCGGAGGACCCUGGCUCCAGUGGGGGAGGACUGGGGAGUGUGGCUUGUGUGUAUGUGUGAUAUGAGAUGUGUGUGUAUGAUGUGAGAUGUGAGUGUGUGAUGUGAGAUGUGUGUAUGUGAGAUGUCUCUUGCGGUCGCACUAGUGUGGAAUUCUCGGGUGUCAAGG
B9: ENSMUSG00000058297.7|Spock2|209:213;217:230;239:250 (ssRNA)
RNA: GGGAGUUCUACAGUCCGACGAUCGCUUCGAUAUCCGCAUGCUAGGAGGAGGCCGAGGAGGAGGAGGGUGAGGCGGGUGAGGCAGAUGAUGGAGGCUACAUCUGGUAGAUAGCCCUCGACGGCCUCGGCAGGCCAGGGUGCCGACGGCCAGAAAGACAGGCCAGAAGAGACCUGGACAACAGCAGGCAACUUAGCAAAUGGAUCCGGAAGUCAGUGCGGAGGACCCUGGCUCCAGUGGGGGAGGACUGGGGACACACGCUACACACAUACACACAUAUGAGAACACACACAUACAUGUGAGAUGCUCUUGCGGUCGCACUAGUGUGGAAUUCUCGGGUGUCAAGG
B10: ENSMUSG00000058297.17|Spock2 (ssRNA)
RNA: GGGAGUUCUACAGUCCGACGAUCGCUUCGAUAUCCGCAUGCUAGUAGAUAGCCCUCGACGGCCUCGGCAGGCCAGGGUGCCGACGGCCAGAAAGACAGGCCAGAAGAGACCUGGACAACAGCAGGCAACUUAGCAAAUGGAUCCGGAAGUCAGUGCGGAGGACCCUGGCUCCAGUGGGGGAGGACUGGGGAGUGUGGCUUGUGUGUAUGUGUGAUAUGAGAUGUGUGUGUAUGAUGUGAGAUGUGAGUGUGUGAUGUGAGAUGUGUGUAUGUGAGAUGUGUGUGUGUGUGUGUGUGUGUGUGACUCUUGCGGUCGCACUAGUGUGGAAUUCUCGGGUGUCAAGG
B11: ENSMUSG00000058297.4|Spock2|227:231;235:248 (ssRNA)
RNA: GGGAGUUCUACAGUCCGACGAUCGCUUCGAUAUCCGCAUGCUAGGAGACAGAAGAGGCAGGGGAGGAGGCCGAGGAGGAGGAGGGUGAGGCGGGUGAGGCAGAUGAUGGAGGCUACAUCUGGUAGAUAGCCCUCGACGGCCUCGGCAGGCCAGGGUGCCGACGGCCAGAAAGACAGGCCAGAAGAGACCUGGACAACAGCAGGCAACUUAGCAAAUGGAUCCGGAAGUCAGUGCGGAGGACCCUGGCUCCAGUGGGGGAGGACUGGGGACACACGCUACACACAUACACACAUAUGAGAUGUGCUCUUGCGGUCGCACUAGUGUGGAAUUCUCGGGUGUCAAGG
B12: ENSMUSG00000058297.12|Spock2 (ssRNA)
RNA: GGGAGUUCUACAGUCCGACGAUCGCUUCGAUAUCCGCAUGCUAGGGUGAGGCAGAUGAUGGAGGCUACAUCUGGUAGAUAGCCCUCGACGGCCUCGGCAGGCCAGGGUGCCGACGGCCAGAAAGACAGGCCAGAAGAGACCUGGACAACAGCAGGCAACUUAGCAAAUGGAUCCGGAAGUCAGUGCGGAGGACCCUGGCUCCAGUGGGGGAGGACUGGGGAGUGUGGCUUGUGUGUAUGUGUGAUAUGAGAUGUGUGUGUAUGAUGUGAGAUGUGAGUGUGUGAUGUGAGAUGUGUGUAUGUGCUCUUGCGGUCGCACUAGUGUGGAAUUCUCGGGUGUCAAGG
B13: ENSMUSG00000058297.13|Spock2|173:177;181:194;203:214;228:234;243:252 (ssRNA)
RNA: GGGAGUUCUACAGUCCGACGAUCGCUUCGAUAUCCGCAUGCUAGGCAGAUGAUGGAGGCUACAUCUGGUAGAUAGCCCUCGACGGCCUCGGCAGGCCAGGGUGCCGACGGCCAGAAAGACAGGCCAGAAGAGACCUGGACAACAGCAGGCAACUUAGCAAAUGGAUCCGGAAGUCAGUGCGGAGGACCCUGGCUCCAGUGGGGGAGGACUGGGGACACACGCUACACACAUACACACAUAUGAGAACACACACAUACAUGUGAGAUGUGACACACACAUGUGAGAACACACAUACUGAGAUGUCUCUUGCGGUCGCACUAGUGUGGAAUUCUCGGGUGUCAAGG
B14: ENSMUSG00000058297.10|Spock2|191:195;199:212;221:232;246:252 (ssRNA)
RNA: GGGAGUUCUACAGUCCGACGAUCGCUUCGAUAUCCGCAUGCUAGGAGGGUGAGGCGGGUGAGGCAGAUGAUGGAGGCUACAUCUGGUAGAUAGCCCUCGACGGCCUCGGCAGGCCAGGGUGCCGACGGCCAGAAAGACAGGCCAGAAGAGACCUGGACAACAGCAGGCAACUUAGCAAAUGGAUCCGGAAGUCAGUGCGGAGGACCCUGGCUCCAGUGGGGGAGGACUGGGGACACACGCUACACACAUACACACAUAUGAGAACACACACAUACAUGUGAGAUGUGACACACACAUGUGAGACUCUUGCGGUCGCACUAGUGUGGAAUUCUCGGGUGUCAAGG
B15: ENSMUSG00000058297.12|Spock2|179:183;187:200;209:220;234:240;249:258 (ssRNA)
RNA: GGGAGUUCUACAGUCCGACGAUCGCUUCGAUAUCCGCAUGCUAGGGUGAGGCAGAUGAUGGAGGCUACAUCUGGUAGAUAGCCCUCGACGGCCUCGGCAGGCCAGGGUGCCGACGGCCAGAAAGACAGGCCAGAAGAGACCUGGACAACAGCAGGCAACUUAGCAAAUGGAUCCGGAAGUCAGUGCGGAGGACCCUGGCUCCAGUGGGGGAGGACUGGGGACACACGCUACACACAUACACACAUAUGAGAACACACACAUACAUGUGAGAUGUGACACACACAUGUGAGAACACACAUACUGCUCUUGCGGUCGCACUAGUGUGGAAUUCUCGGGUGUCAAGG
B16: ENSMUSG00000058297.17|Spock2|149:153;157:170;179:190;204:210;219:228;234:259 (ssRNA)
RNA: GGGAGUUCUACAGUCCGACGAUCGCUUCGAUAUCCGCAUGCUAGUAGAUAGCCCUCGACGGCCUCGGCAGGCCAGGGUGCCGACGGCCAGAAAGACAGGCCAGAAGAGACCUGGACAACAGCAGGCAACUUAGCAAAUGGAUCCGGAAGUCAGUGCGGAGGACCCUGGCUCCAGUGGGGGAGGACUGGGGACACACGCUACACACAUACACACAUAUGAGAACACACACAUACAUGUGAGAUGUGACACACACAUGUGAGAACACACAUACUGAGAACACACACACACACACACACACACACACUCUUGCGGUCGCACUAGUGUGGAAUUCUCGGGUGUCAAGG

biological target: TDP-43 (Homo sapiens, UniProt Q13148 1-414); experiment: RNA Bind-n-Seq with designed 260-mer pool; 25 mM Tris-HCl, 150 mM KCl, 3 mM MgCl2, BSA (printed 500 mg/mL), 20 units/mL SUPERase IN; pH not stated; 500 nM RNA pool, 1 h, 4 C; TDP-43 5, 50, 500 nM; high values mean tight binding; settings: protein: recombinant; tags: SBP (GST cleaved off with PreScission; pGEX-GST-SBP)
Sequence (Q13148 whole entry): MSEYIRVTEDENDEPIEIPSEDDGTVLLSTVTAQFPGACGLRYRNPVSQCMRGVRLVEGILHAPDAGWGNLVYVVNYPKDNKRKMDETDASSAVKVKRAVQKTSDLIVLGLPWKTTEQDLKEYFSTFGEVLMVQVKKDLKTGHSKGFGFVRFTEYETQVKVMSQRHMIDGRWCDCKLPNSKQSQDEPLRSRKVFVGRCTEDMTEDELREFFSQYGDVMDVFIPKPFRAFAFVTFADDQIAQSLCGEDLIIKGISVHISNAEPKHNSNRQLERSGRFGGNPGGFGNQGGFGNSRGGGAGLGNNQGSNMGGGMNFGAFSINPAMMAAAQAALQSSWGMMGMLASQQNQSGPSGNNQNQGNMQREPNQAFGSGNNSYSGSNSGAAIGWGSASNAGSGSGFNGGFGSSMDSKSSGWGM
Method in brief: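 Duplicate measurements used two independent batches of recombinant SBP-tagged TDP-43, which was captured on streptavidin beads at 5, 50 or 500 nM. The beads were incubated with 500 nM of an in vitro-transcribed 260-nt 3′ UTR oligo pool for 1 h at 4 °C in 25 mM Tris-HCl, 150 mM KCl, 3 mM MgCl2, BSA and SUPERase IN. After washing, biotin elution, reverse transcription, PCR amplification and sequencing, binding was expressed as R: each oligo's normalized read abundance in the bound sample over its abundance in input.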

Row | Binder | binding signal
1 | B1 | 0.631 R (bound/input frequency ratio)
2 | B2 | 0.266 R (bound/input frequency ratio)
3 | B3 | 6.74 R (bound/input frequency ratio)
4 | B4 | 7.39 R (bound/input frequency ratio)
5 | B5 | 0.288 R (bound/input frequency ratio)
6 | B6 | 0.243 R (bound/input frequency ratio)
7 | B7 | 5.11 R (bound/input frequency ratio)
8 | B8 | 7.72 R (bound/input frequency ratio)
9 | B9 | 2.55 R (bound/input frequency ratio)
10 | B10 | 8.62 R (bound/input frequency ratio)
11 | B11 | 2.44 R (bound/input frequency ratio)
12 | B12 | 8.09 R (bound/input frequency ratio)
13 | B13 | 2.37 R (bound/input frequency ratio)
14 | B14 | 2.04 R (bound/input frequency ratio)
15 | B15 | 2.28 R (bound/input frequency ratio)
16 | B16 | 2.9 R (bound/input frequency ratio)
